This is a sample that favours compounds with a hit; in the whole collection about 9% have one here.
Luc counter: blocks Kinase-Glo luciferase, a counter-screen artifact. Potency, µM (top dose mostly 38.3 µM), inactives show top-dose activity change, negative = inhibition, hits mostly inhibitors. 200,000 tested, 0.28% active. Kinase-Glo luciferase, ATP luminescence, 8 min; also: % is scaled to controls: 0 for no effect and ±100 for the full control effect; nearly all actives have a fitted effect of over 60% in size
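Compounds were added to a substrate mix at pH 7.2 (50 mM imidazole, 10 uM ATP, within the enzyme's linear range), followed by Kinase-Glo detection reagent; luminescence was measured after 8 minutes at ambient temperature.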
HPGD block: inhibitors of human 15-hydroxyprostaglandin dehydrogenase (HPGD); P15428; purified HPGD, NADH fluorescence kinetic, PGE2 substrate; 150,000 tested, 4.3% active; Potency, µM, for the others: at the highest dose activity change, negative = inhibition, hits mostly inhibitors; active = well fitted inhibition curve with a large enough effect, not every such curve was filed as active; inconclusive = small, poorly fitted or top-dose-only effect, or another doubt; inactive = no such curve, though single readings can be large or run the other way; also: % is scaled to controls: 0 for no effect and ±100 for the full control effect
Target sequence (P15428 whole entry, looked up): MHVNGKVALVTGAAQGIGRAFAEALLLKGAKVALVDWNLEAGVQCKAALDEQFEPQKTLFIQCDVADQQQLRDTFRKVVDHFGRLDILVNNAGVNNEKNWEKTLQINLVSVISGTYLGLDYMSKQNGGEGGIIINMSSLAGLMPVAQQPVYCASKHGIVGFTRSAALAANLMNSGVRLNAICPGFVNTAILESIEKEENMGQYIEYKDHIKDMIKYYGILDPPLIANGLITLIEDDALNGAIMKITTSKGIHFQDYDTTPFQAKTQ
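20 nM HPGD preincubated 15 min at room temperature with compound in 50 mM Tris-HCl pH 8, 0.01% Tween 20. Started with 1 mM NAD+ and 30 uM prostaglandin E2; NADH fluorescence (360/450 nm) read 5 times over 30-s intervals, last minus first.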
HTT aggregate: reduces HttQ103-GFP aggregates in PC12 cells | PC12 HttQ103-GFP aggregates, Acumen cytometry, 40 h | Potency, µM (series often up to 46.1 µM), inactives show at the highest dose activity change, negative = inhibition, most hits filed as inhibitors | 220,000 tested, 1.1% active | AID 1688; also: % is scaled to controls: 0 for no effect and ±100 for the full control effect; nearly all actives have a fitted effect of over 60% in size
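Inducible Q103 Huntingtin exon 1–GFP PC12 line, 1500 cells/well in phenol red free DMEM with 5% equine and 5% calf serum. Tebufenozide 100 nM induced expression; compounds titrated; aggregates quantified by cytometry.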
LMNA splice mod: modulators of lamin A splicing | Potency, µM (doses to about 46.1 µM), for inactives: at the top dose ratio change, negative = inhibition, most hits filed as inhibitors | 200,000 tested, 0.01% active | AID 1487 | HeLa LMNA splicing GFP/RFP minigene ratio, 48 h; active = well fitted inhibition curve with a large enough effect in the signal ratio, with a control signal flat, not every such curve was filed as active; inconclusive = small, poorly fitted or top-dose-only effect, or effect the other way, or a change in a side signal; the % refers to the signal ratio; also: % is scaled to controls: 0 for no effect and ±100 for the full control effect
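Read-out is the ratio of GFP to DsRed2 object intensity, acquired by 488 nm laser-scanning cytometry on HeLa lamin A-EGFP minigene reporter cells. Compound incubation 48 hrs at 37 °C in Opti-MEM with 2% FBS; DMSO 0.5% final.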
ALDH1A1 block: ALDH1A1 (human) enzyme inhibition. P00352. Purified ALDH1A1, NADH fluorescence, propionaldehyde substrate. Potency, µM (titrated, usually from 75.3 µM), for inactives: at the highest dose activity, negative = inhibition, usual class: inhibitors. 220,000 tested, 7.3% active; active = well fitted inhibition curve with a large enough effect, not every such curve was filed as active; inconclusive = small, poorly fitted or top-dose-only effect, or another doubt; inactive = no such curve, though single readings can be large or run the other way;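 also: plate controls were no enzyme wells and a reference inhibitor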
Target sequence (P00352 whole entry, looked up): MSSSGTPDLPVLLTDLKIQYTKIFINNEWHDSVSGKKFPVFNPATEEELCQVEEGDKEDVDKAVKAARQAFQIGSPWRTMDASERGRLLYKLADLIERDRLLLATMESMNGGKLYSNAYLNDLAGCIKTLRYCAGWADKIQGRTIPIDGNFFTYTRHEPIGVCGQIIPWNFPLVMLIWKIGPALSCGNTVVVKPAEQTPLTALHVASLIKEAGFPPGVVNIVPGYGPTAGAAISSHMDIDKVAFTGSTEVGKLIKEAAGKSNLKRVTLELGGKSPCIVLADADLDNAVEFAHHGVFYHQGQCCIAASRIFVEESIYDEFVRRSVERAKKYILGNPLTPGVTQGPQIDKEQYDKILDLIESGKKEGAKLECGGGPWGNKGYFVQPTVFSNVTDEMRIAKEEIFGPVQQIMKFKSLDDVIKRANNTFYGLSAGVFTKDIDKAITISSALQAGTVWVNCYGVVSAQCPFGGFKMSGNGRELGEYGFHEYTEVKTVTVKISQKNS
HTT ATP protect: protects HTT-Q103 PC12 cells, measured by ATP | PC12 HTT-Q103 induced, cytoprotection, ATP luminescence, 40 h | Potency, µM (titrated, usually from 56.4 µM), without a hit: cytoprotection (ATP increase), actives largely listed as activators | 230,000 tested, 0.14% active | AID 1471; also: % of control where 0% means no effect; nearly all actives have a fitted effect of over 45% in size
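PC12 cells stably carrying ecdysone-inducible Htt exon 1 (Q103)–GFP were induced with 100 nM tebufenozide (final) alongside library compounds in a dose series. Cytoprotection was scored as retained ATP by ATPlite luminescence.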
The depositor's hits bear a star; u = inconclusive; x = not tested or not shown; ! = not confirmed by another sample; [ ] = dose if it differs, or a comment. Unless noted, calls follow the shape of the dose curve; as a rule, active = well fitted curve in the direction sought with a large enough effect; inconclusive = small, poorly fitted or top-dose-only effect, or another doubt; inactive = no such curve, though single readings can be large; an effect the other way counts as inactive or inconclusive. Potency is read from the fitted curve at half-maximal effect.

SMILES	Luc counter	HPGD block	HTT aggregate	LMNA splice mod	ALDH1A1 block	HTT ATP protect
COc1ccc(NS(=O)(=O)c2cn(C)c(=O)n(C)c2=O)c(OC)c1	x	x	-6%[9.22 µM]	x	x	-5%[10 µM]
O=C(Nc1nc2ccc(S(=O)(=O)N3CCCCC3)cc2s1)C1CCCO1 (configuration not stated)	1%	-6%	-2%	-7%	u	-25%
CC1(C)Cc2c(sc3c2c(=N)n(Cc2ccco2)c(=O)n3Cc2ccc(Cl)cc2)CO1	0%	-13%	18µM*	2%	u	-24%
CC(CC(O)C1OC1(C)C)C1CCC2(C)C3=CCC4C(C)(C)C(=O)CCC4(C)C3CC[C@@]12C (some centres not stated)	-1%	-4%	x	x	-10%	-171%
Clc1cccc(CN2CCC(Cc3ccccc3)CC2)c1	x	x	u	u	20µM*	-86%
O=C(CSc1cccc[n+]1[O-])Nc1cc2c(cc1Cl)C(=O)c1ccccc1C2=O	10%	-19%	4%	0%	8.9µM*	16%[10 µM]
CSc1nc(Sc2cccc(Cl)c2)c2ccccc2n1	-1%	-18%	8%	u	-1%	-7%
CCc1nc2ccccc2n1CC(=O)N1CCN(Cc2ccccc2)CC1	-6%	x	3%	x	9%	-43%
Cn1cc(S(=O)(=O)Oc2ccccc2)c(=O)n(C)c1=O	1%	x	5%	u	5%	-2%
CC(=O)Nc1nc2ccccc2n1CCN(C)C	1%	-6%	6%[9.22 µM]	1%	-5%	-3%
Cc1ccc(NC(=S)Nc2ccccn2)cc1C	x	x	-14%[9.22 µM]	x	x	-6%[10 µM]
O=C(c1cc(=O)[nH]c2ccccc12)N1CCc2ccccc2C1	0%	x	12%	x	u	-48%
CC1(C)C(=O)C2(C(=O)NCc3ccccc3)CCC1C2 (configuration not stated)	4%	-25%	12%	1%	9%	16%
Clc1ccc(-c2csc3ncnc(N4CCc5ccccc5C4)c23)cc1	0%	-19%	u	1%	5%	6%[10 µM]
O=C1NC(c2ccccc2Br)=N/C1=C\c1ccco1	x	x	-13%[9.22 µM]	x	x	-1%[10 µM]
COc1ccc(C2N(c3ccc(Cl)cc3)N=C(C(C)=O)N(C)N2C(C)=O)cc1 (configuration not stated)	-2%	x	-31%	x	-2%	u
COC(=O)C1=C(C)N(Cc2ccc(C)cc2)C(=O)/C1=C\c1cc(OC)c(OC)c(OC)c1	-2%	-9%	u	u	-1%	-2%[10 µM]
Cc1cccc(NS(=O)(=O)c2ccc3c(c2)CCCN3C(=O)C2CCC2)c1C	x	x	x	-5%[46 µM]	x	x
O=C(NC1CCS(=O)(=O)C1)c1ccc(S(=O)(=O)N2CCCCC2)cc1 (configuration not stated)	1%	x	-4%[9.22 µM]	x	25µM*	10%[10 µM]
O=C(CSc1nc2ccccc2c(=O)n1Cc1ccc(C(=O)NC2CC2)cc1)NCc1ccco1	-1%	2.8µM*	5%	u	-8%	-25%
CCCCc1c(C)[nH]c(C(=O)OCC)c1C	5%	x	10%	x	-2%	5%
CC(C)NC(=O)c1cc2c(s1)CCCC2	-21%	22µM*	-10%	-4%	u	3%[10 µM]
C[n+]1ccccc1/C=N/O	-6%	-13%	3%	-3%	-5%	u
Nc1nc(-c2ccc3c(c2)CCC(=O)N3)cs1	-15%	x	u	24%[46 µM]	u	-34%
CCCN(CCC)S(=O)(=O)c1ccc2c(c1)CCCN2C(C)=O	-3%	-9%	-17%	u	5µM*	-18%
SMILES	Luc counter	HPGD block	HTT aggregate	LMNA splice mod	ALDH1A1 block	HTT ATP protect
O=C(NCCc1ccccc1)Nc1cccc(Cl)c1	4%	-9%	-18%	-14%	3%	30%[10 µM]
Clc1nnc(N/N=C/c2ccccc2)c2ccccc12	-20%	-13%	16%	-14%	-9%	-13%[10 µM]
COc1cccc2c3c(c(=O)[nH]c12)CCC(C)(C)O3	-1%	16µM*	-12%	-9%	5%	-9%
Nn1c(SCC(=O)N2CCOCC2)nnc1-c1ccccc1Cl	-8%	-14%	6%	-6%	2%	-11%
Cc1cc[n+](-c2[nH]c(=O)sc2/C=N/N=C(\[O-])c2ccccc2)cc1C	-4%	x	22%	3%[46 µM]	22µM*	-50%
COc1ccc(NC(=O)CC2SC(N)=NC2=O)c([N+](=O)[O-])c1 (configuration not stated)	0%	x	11%[9.22 µM]	x	25µM*	22%[10 µM]
Cc1ccc(CN2C(=O)CCC2C(=O)NCCCN2CCOCC2)cc1 (configuration not stated)	1%	0%	6%	20%[0.0737 µM]	3%	12%
COc1ccc(-c2cc(=O)c3c(O)c(OC)c(OC)c(OC)c3o2)cc1OC	1%	-14%	x	u	20µM*	x
c1ccc(-c2nnc(CN3CCC4(CC3)OCCO4)o2)cc1	0%	-7%	1%	5%	-8%	-1%[10 µM]
C=CCNC(=O)c1ccc(N(C)S(=O)(=O)c2ccc(OC)cc2)cc1	-1%	2.8µM*	-7%	-1%	u	-22%
O=C(Nc1nnc(-c2ccc(F)cc2)s1)C1CCN(S(=O)(=O)c2ccc(Cl)cc2)CC1	-3%	-1%	-17%	-4%	1%	-4%[10 µM]
COC(=O)c1cc(OC)c(OC)cc1NC(=O)c1c(-c2ccccc2Cl)noc1C	4%	-12%	13%	9%	28µM*	-36%
CCn1cc(C2=NOC(C(=O)Nc3ccccc3C(=O)OC)C2)c(C)n1 (configuration not stated)	-3%	-11%	-32%	u	-9%	-17%
COc1cc(C)c(C)cc1S(=O)(=O)N1CCN(Cc2ccccc2)CC1	4%	-14%	-15%[9.22 µM]	-5%	u	-9%
Cc1nc(N)sc1-c1csc(NCc2ccccc2)n1	-4%	18µM*	1%	u	2.2µM*	-33%
Cc1onc(-c2ccccc2Cl)c1C(=O)Nc1ccc(F)c(F)c1	-1%	-3%	-20%	u	4%	0%
N#CCCN(Cc1cccnc1)C(=S)Nc1ccc(OC(F)F)cc1	6%	x	10%	6%[46 µM]	3%	23%[10 µM]
COCCCNC(=O)CN(c1cc(C(F)(F)F)ccc1Cl)S(C)(=O)=O	x	x	7%[9.22 µM]	x	x	1%[10 µM]

Bioassay records: PubChem, National Center for Advancing Translational Sciences (NCATS)
